# Experimental data reported in PubChem BioAssay (NCI).
# Compounds without any hit were thinned out: in the full panel of roughly 79,000, 15% have a hit. Unmarked numbers belong to inactive results. The source made the active and inactive calls. No stated cut-off is given here; in the data, active means growth inhibition above about 70%; inactive means the rest.
# What was measured:
# [1] = NCI Yeast Anticancer Drug Screen. Data for the rad52 strain (AID 147);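 further: 0% = growth of vehicle-treated control cultures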; settings: S. cerevisiae rad52 mutant growth inhibition, active compounds read high
# How it was run: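 The repair-mutant yeast strain was incubated with compounds, then growth was read and inhibition derived relative to vehicle.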
# [2] = NCI Yeast Anticancer Drug Screen. Data for the wt1 strain (AID 149);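 further: 0% = growth of vehicle-treated wt1 cultures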; settings: S. cerevisiae wt1 strain (SPY 50644) growth inhibition, active compounds read high
# How it was run: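 wt1 yeast, compound-treated; % growth inhibition vs vehicle control.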
# [3] = NCI Yeast Anticancer Drug Screen. Data for the rad50EPP+ strain (AID 151);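 further: 0% = growth of vehicle-treated control cultures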; settings: S. cerevisiae rad50 mutant strain, active compounds read high
# How it was run: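 Vehicle-normalised growth inhibition; rad50EPP+ yeast strain, altered in DNA damage repair, compound-treated.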
# [4] = NCI Yeast Anticancer Drug Screen. Data for the mgt1 strain (AID 153); settings: S. cerevisiae mgt1 mutant growth inhibition, active compounds read high
# How it was run: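 Vehicle-normalized growth inhibition is determined in mgt1 yeast, a strain selected for a defined alteration in DNA repair or cell cycle control.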
# [5] = NCI Yeast Anticancer Drug Screen. Data for the rad50 strain (AID 155);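 further: 0% = growth of vehicle-only cultures of the same strain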; settings: S. cerevisiae rad50 strain growth inhibition, active compounds read high
# How it was run: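 Genetically altered yeast (DNA repair pathway); compound treatment; growth inhibition vs vehicle ctrl.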
# [6] = NCI Yeast Anticancer Drug Screen. Data for the mec2-1 strain (AID 157); settings: S. cerevisiae mec2-1 strain, active compounds read high
# How it was run: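 Mutant yeast (mec2-1) grown with compound; growth inhibition relative to vehicle control reported.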
# [7] = NCI Yeast Anticancer Drug Screen. Data for the rad14 strain (AID 159);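 further: 0% = growth of vehicle-treated control cultures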; settings: S. cerevisiae rad14 strain growth inhibition, active compounds read high
# How it was run: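 Test compounds were applied to a repair-deficient yeast strain. Its growth was then compared with that of cultures given vehicle alone, and inhibition was expressed relative to those controls.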
# [8] = NCI Yeast Anticancer Drug Screen. Data for the sgs1 mgt1 strain (AID 161);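 further: 0% = growth of cultures given vehicle only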; settings: S. cerevisiae sgs1 mgt1 strain, active compounds read high
# How it was run: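 Compounds are added to genetically altered yeast, and growth is compared with cultures given vehicle alone to give percent inhibition.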
# [9] = NCI Yeast Anticancer Drug Screen. Data for the CLN2oe strain (AID 163);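 further: 0% = growth of vehicle-only control cultures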; settings: S. cerevisiae CLN2oe strain, active compounds read high
# How it was run: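 Compounds are applied to yeast harbouring a defined cell-cycle control change; reduced growth compared with vehicle-treated controls gives the value.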
# [10] = NCI Yeast Anticancer Drug Screen. Data for the cln2 rad14 strain (AID 165);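 further: 0% = growth equal to vehicle treated cultures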; settings: S. cerevisiae cln2 rad14 strain, active compounds read high
# How it was run: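 Readout is yeast growth inhibition versus vehicle-treated controls, using a strain with cln2 and rad14 alterations exposed to compound.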
# [11] = NCI Yeast Anticancer Drug Screen. Data for the bub3 strain (AID 167); settings: S. cerevisiae bub3 mutant strain, active compounds read high
# How it was run: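 Yeast carrying a defined mutation is treated with each compound, and growth is compared with that of vehicle-exposed cells to give inhibition.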
# [12] = NCI Yeast Anticancer Drug Screen. Data for the wt2 strain (AID 169);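 further: 0% = growth of vehicle-treated yeast cultures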; settings: S. cerevisiae wt2 strain growth inhibition, active compounds read high
# How it was run: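 Against vehicle-treated controls, the growth of yeast exposed to each compound was compared, and the inhibition was recorded.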
# [13] = NCI Yeast Anticancer Drug Screen. Data for the mlh1 strain (AID 171);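 further: 0% = growth of vehicle-treated control cultures of the same strain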; settings: S. cerevisiae mlh1 strain growth inhibition, active compounds read high
# How it was run: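 Measured: yeast growth. Reference: vehicle-treated controls. Organism: strain with a defined alteration affecting DNA damage repair or cell cycle control, treated with compound.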
# [14] = NCI Yeast Anticancer Drug Screen. Data for the sgs1 strain (AID 173);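 further: 0% = growth of vehicle-only control cultures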; settings: S. cerevisiae sgs1 mutant, active compounds read high
# How it was run: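 Each compound was added to cultures of the altered yeast strain. Growth was recorded, and inhibition was derived by comparison with vehicle controls.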
# [15] = NCI Yeast Anticancer Drug Screen. Data for the mlh1 rad18 strain (AID 175); settings: S. cerevisiae mlh1 rad18 strain growth inhibition, active compounds read high
# How it was run: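 Genetically defined yeast (DNA repair-deficient) exposed to compounds; growth inhibition determined relative to vehicle.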
# [16] = NCI Yeast Anticancer Drug Screen. Data for the rad18 strain (AID 177); settings: S. cerevisiae rad18 mutant growth inhibition, active compounds read high
# How it was run: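 Vehicle-treated cultures served as the baseline for scoring compound-induced growth inhibition in DNA-repair-mutant yeast.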
# [17] = at 5.0 µM (retest, dose inferred, filed as 0.5)
# [18] = at 50.0 µM (retest, dose inferred, filed as 5.0)
smiles,measurement,setting,value
CC(C)[N+]([O-])(CCCNc1c2ccccc2nc2cccc([N+](=O)[O-])c12)C(C)C,growth inhibition,[1]; at 1.2 µM,48%
same,growth inhibition,[1]; at 3.7 µM,83% (active)
same,growth inhibition,[1]; at 11.0 µM,94% (active)
same,growth inhibition,[1]; at 33.0 µM,96% (active)
same,growth inhibition,[1]; at 100.0 µM,98% (active)
same,growth inhibition,[2]; at 1.2 µM,0%
same,growth inhibition,[2]; at 3.7 µM,3%
same,growth inhibition,[2]; at 11.0 µM,18%
same,growth inhibition,[2]; at 33.0 µM,78% (active)
same,growth inhibition,[2]; at 100.0 µM,94% (active)
same,growth inhibition,[3]; at 1.2 µM,6%
same,growth inhibition,[3]; at 3.7 µM,26%
same,growth inhibition,[3]; at 11.0 µM,66%
same,growth inhibition,[3]; at 33.0 µM,91% (active)
same,growth inhibition,[3]; at 100.0 µM,97% (active)
same,growth inhibition,[4]; at 1.2 µM,0%
same,growth inhibition,[4]; at 3.7 µM,6%
same,growth inhibition,[4]; at 11.0 µM,24%
same,growth inhibition,[4]; at 33.0 µM,90% (active)
same,growth inhibition,[4]; at 100.0 µM,98% (active)
same,growth inhibition,[5]; at 1.2 µM,24%
same,growth inhibition,[5]; at 3.7 µM,57%
same,growth inhibition,[5]; [17],70% (active)
same,growth inhibition,[5]; at 11.0 µM,86% (active)
same,growth inhibition,[5]; at 33.0 µM,93% (active)
same,growth inhibition,[5]; [18],97% (active)
same,growth inhibition,[5]; at 50.0 µM,87.6% (active)
same,growth inhibition,[5]; at 100.0 µM,96% (active)
same,growth inhibition,[6]; at 1.2 µM,13%
same,growth inhibition,[6]; at 3.7 µM,69%
same,growth inhibition,[6]; [17],68%
same,growth inhibition,[6]; at 11.0 µM,96% (active)
same,growth inhibition,[6]; at 33.0 µM,98% (active)
same,growth inhibition,[6]; [18],99% (active)
same,growth inhibition,[6]; at 50.0 µM,87% (active)
same,growth inhibition,[6]; at 100.0 µM,99% (active)
same,growth inhibition,[7]; at 1.2 µM,50%
same,growth inhibition,[7]; at 3.7 µM,93% (active)
same,growth inhibition,[7]; at 11.0 µM,98% (active)
same,growth inhibition,[7]; at 33.0 µM,99% (active)
same,growth inhibition,[7]; at 100.0 µM,99% (active)
same,growth inhibition,[8]; [17],89% (active)
same,growth inhibition,[8]; [18],98% (active)
same,growth inhibition,[8]; at 50.0 µM,93.6% (active)
same,growth inhibition,[9]; at 1.2 µM,-3%
same,growth inhibition,[9]; at 3.7 µM,2%
same,growth inhibition,[9]; at 11.0 µM,42%
same,growth inhibition,[9]; at 33.0 µM,88% (active)
same,growth inhibition,[9]; at 100.0 µM,95% (active)
same,growth inhibition,[10]; [17],96% (active)
same,growth inhibition,[10]; [18],99% (active)
same,growth inhibition,[10]; at 50.0 µM,96% (active)
same,growth inhibition,[11]; at 1.2 µM,-14%
same,growth inhibition,[11]; at 3.7 µM,-8%
same,growth inhibition,[11]; [17],-2%
same,growth inhibition,[11]; at 11.0 µM,33%
same,growth inhibition,[11]; at 33.0 µM,90% (active)
same,growth inhibition,[11]; [18],97% (active)
same,growth inhibition,[11]; at 50.0 µM,11.9%
same,growth inhibition,[11]; at 100.0 µM,98% (active)
same,growth inhibition,[12]; at 1.2 µM,1%
same,growth inhibition,[12]; at 3.7 µM,5%
same,growth inhibition,[12]; at 11.0 µM,24%
same,growth inhibition,[12]; at 33.0 µM,89% (active)
same,growth inhibition,[12]; at 100.0 µM,96% (active)
same,growth inhibition,[13]; at 1.2 µM,3%
same,growth inhibition,[13]; at 3.7 µM,10%
same,growth inhibition,[13]; at 11.0 µM,37%
same,growth inhibition,[13]; at 33.0 µM,91% (active)
same,growth inhibition,[13]; at 100.0 µM,98% (active)
same,growth inhibition,[14]; at 1.2 µM,64%
same,growth inhibition,[14]; at 3.7 µM,84% (active)
same,growth inhibition,[14]; at 11.0 µM,93% (active)
same,growth inhibition,[14]; at 33.0 µM,96% (active)
same,growth inhibition,[14]; at 100.0 µM,97% (active)
same,growth inhibition,[15]; [17],92% (active)
same,growth inhibition,[15]; [18],98% (active)
same,growth inhibition,[15]; at 50.0 µM,95.2% (active)
same,growth inhibition,[16]; at 1.2 µM,96% (active)
same,growth inhibition,[16]; at 3.7 µM,96% (active)
same,growth inhibition,[16]; at 11.0 µM,96% (active)
same,growth inhibition,[16]; at 33.0 µM,97% (active)
same,growth inhibition,[16]; at 100.0 µM,97% (active)
CCCCCCCCNC(=O)C1=C(C)NC(C)=C(C(=O)NCCCCCCCC)C1,growth inhibition,[1]; at 1.2 µM,0%
same,growth inhibition,[1]; at 3.7 µM,1%
same,growth inhibition,[1]; at 11.0 µM,3%
same,growth inhibition,[1]; at 33.0 µM,-4%
same,growth inhibition,[1]; at 100.0 µM,3%
same,growth inhibition,[2]; at 1.2 µM,2%
same,growth inhibition,[2]; at 3.7 µM,3%
same,growth inhibition,[2]; at 11.0 µM,1%
same,growth inhibition,[2]; at 33.0 µM,0%
same,growth inhibition,[2]; at 100.0 µM,3%
same,growth inhibition,[3]; at 1.2 µM,0%
same,growth inhibition,[3]; at 3.7 µM,-1%
same,growth inhibition,[3]; at 11.0 µM,2%
same,growth inhibition,[3]; at 33.0 µM,11%
same,growth inhibition,[3]; at 100.0 µM,25%
same,growth inhibition,[4]; at 1.2 µM,0%
same,growth inhibition,[4]; at 3.7 µM,0%
same,growth inhibition,[4]; at 11.0 µM,1%
same,growth inhibition,[4]; at 33.0 µM,-13%
same,growth inhibition,[4]; at 100.0 µM,4%
same,growth inhibition,[5]; at 1.2 µM,-4%
same,growth inhibition,[5]; at 3.7 µM,-13%
same,growth inhibition,[5]; [17],8%
same,growth inhibition,[5]; at 11.0 µM,-17%
same,growth inhibition,[5]; at 33.0 µM,-3%
same,growth inhibition,[5]; [18],6%
same,growth inhibition,[5]; at 50.0 µM,-29.5%
same,growth inhibition,[5]; at 100.0 µM,4%
same,growth inhibition,[6]; at 1.2 µM,0%
same,growth inhibition,[6]; at 3.7 µM,2%
